Measurements: PubChem BioAssay (Tox21)
Records with an inconclusive call do not appear. Entries that show only a call come without a potency. More than one record can exist for a structure, and the calls need not agree. Calls of active or inactive are those of the source. Calls come from the whole dose curve; as a rule, active = well fitted activation curve with a large enough effect in the signal ratio in the repeat runs (not every such curve was filed as active); inconclusive = weak or mixed curves; inactive = flat fitted curve, though single readings scatter; the % refers to the signal ratio.

Experiment: qHTS assay to identify small molecule agonists of H2AX (AID 1224845)
Conditions: CHO-K1 phospho-H2AX Ser139 HTRF, 3 h; series mostly up to 154 µM
Procedure, shortened: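 Phospho-H2AX Ser139 measured by HTRF (ex 320 nm; em 665 and 620 nm) after 24 hr antibody incubation. Compounds, 15 concentrations, 0.76% DMSO, were applied to CHO-K1 cells for 3hr at 37C before lysis.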
Potency is the fitted concentration of half-maximal effect.

SMILES | Potency
CON(C)C(=O)Nc1ccc(Cl)c(Cl)c1 | inactive
OCCN(CCO)CCO | inactive
CC(C)C1(C)N=C(c2nc3ccccc3cc2C(=O)O)NC1=O (stereo unspecified) | inactive
Clc1cccc(Cl)c1Cl | inactive
O=[N+]([O-])c1ccccc1 | inactive
Cc1ccc(N)cc1Cl | inactive
O=c1[nH]c(=O)[nH]c(=O)[nH]1 | inactive
O=C(NC(=O)c1c(F)cccc1F)Nc1cc(Cl)c(OC(F)(F)C(F)C(F)(F)F)cc1Cl (stereo unspecified) | inactive
Cc1cc(Cl)ccc1O | inactive
CN=C=S | inactive
CC(C)(C)OOC(=O)c1ccccc1 | inactive
O=NN1CCCC1 | 16.7 µM (active) and inactive
CC(C)C#N | inactive
C#CCN(C)[C@H](C)Cc1ccccc1 | inactive
c1ccc(-c2ccccc2)cc1 | inactive
c1cc2c3c(cccc3c1)CC2 | inactive

SMILES | Potency
CNC(=O)Oc1ccccc1OC(C)C | inactive
O=Cc1cccc(Oc2ccccc2)c1 | inactive
CC(C)(Cl)Cl | inactive
NCC(O)c1ccc(O)cc1 (stereo unspecified) | inactive
C=CC(N)=O | inactive
BrCCBr | inactive
Nc1ccccc1C(=O)O | inactive
CN(C)CCO | inactive
CC1C=[C-]C=C1.[C-]#[O+].[C-]#[O+].[C-]#[O+].[Mn] | inactive
O=[N+]([O-])c1ccc([As](=O)(O)O)cc1 | inactive
Clc1ccc(Cl)cc1 | inactive
CC(C)(C)C(O)(CCc1ccc(Cl)cc1)Cn1cncn1 (stereo unspecified) | inactive
C1CC2OC2CC1C1CO1 (stereo unspecified) | inactive
Nc1ccc(Oc2ccc(N)cc2)cc1 | inactive
COCCl | inactive
